Results on 104 compounds are retold here after ChEMBL document CHEMBL4513216, “Probing the Open Global Health Chemical Diversity Library for Multistage-Active Starting Points for Next-Generation Antimalarials” (ACS Infect Dis, 2020).

Out of some 68,000 compounds screened, about 2,700 (4%) showed an effect of 50% or more. What follows is part of a selection rich in strong results, with near analogues and random picks from the rest.

This test deals with Plasmodium berghei. As to the kind of experiment: Screen against P. berghei liver stage (PbLuc), transformed with Luciferase, at 2uM. It counts as functional, HepG2. Particulars: tested at 2 uM.
For the compound `O=C(Nc1ccc2c(c1)OCO2)Nc1cnn(C2CCOCC2)c1`, the INHIBITION was -59%.

Turning to `Cc1noc(C)c1CC(=O)N1CCC(c2ccn3nccc3n2)CC1`, the INHIBITION is given as 52.57%. Then `CCn1ncc2[nH]c(-c3cc(OC)c(OC)cc3OC)nc21`, with 13.04%; and `N#Cc1ccc(CNc2ncc(C#N)cc2Cl)cc1`, with 51.88%. For the compound `CNC(=O)[C@@H](c1ccccc1OC)N1CCC[C@H]1C(=O)NC(C)(C)C`, the INHIBITION stood at -1.63%.

As to `COCCNC(=O)C1(c2ccccc2C)CCOCC1`, the INHIBITION is recorded as -88.54%.

On to `CN(Cc1ccc(F)cc1)C(=O)CN1CCOC(Cn2cncn2)C1` (centres undefined), for which the INHIBITION is given as 2.08%. Then `CCc1n[nH]c(C2CN(C(=O)Cc3ccc(C)nc3)CCO2)n1` (centres undefined), with 36.48%; and `O=C1CSC(c2ccncc2)c2c[nH]nc2N1` (centres undefined), with 76.13%; and `O=C(O)C1(Cc2ccc(F)cc2F)CCCN(Cc2ccncc2)C1` (centres undefined), with 43.57%. For the compound `Cc1noc(C2CCN(C(C)c3nc(C(C)(C)C)no3)CC2)n1` (centres undefined), the INHIBITION is 11.42%. As for `COc1ccc(NC(=O)Cc2c(C)nn(C)c2C)cc1F`, the INHIBITION is listed as 18.15%.

For the compound `CC[C@@H]1N(Cc2ccsc2)CCC[C@]12CCC(=O)N2CCOC`, the INHIBITION was -27.69%.

`CN1CC2(CCN(C(=O)c3[nH]cnc3-c3ccccc3)C2)OC1=O` (centres undefined): the INHIBITION was 14.96%. Then `Cc1ccc(-c2nc(CN3CCN(CC(=O)N(C)C)CC3)cs2)o1`, with 4.18%; and `Cc1nn(C)c2ncnc(N3CCCC(OCc4cccnc4)C3)c12` (centres undefined), with 70.81%; and `O=C(Nc1ccc(N2CCCC2)nc1)N1CCc2sccc2C1`, with -19.54%. The figure for `COc1ccc2c(c1)OCC(CNC(=O)c1cc[nH]c1C)C2` (centres undefined) is 23.79%. Regarding `CN(Cc1noc(C2CC2)n1)C1CCN(CCn2cc(C#N)cn2)C1` (centres undefined), the INHIBITION worked out at -9.17%. The figure for `COCC1CN(C(=O)c2ccnnc2)Cc2c1cnn2C` (centres undefined) is 6.57%; for `O=C(O)c1cc(C2=CCCCC2)cc(S(=O)(=O)NCc2ccccn2)c1` it is 40.88%. Regarding `CS(=O)(=O)N(Cc1ccon1)c1ccc2c(c1)OCO2`, the INHIBITION is listed as 37.25%. On to `CNC(=O)C(C)(C)NC(=O)c1cc(COc2ccccc2OC)[nH]n1`, for which the INHIBITION is listed as -25.61%. For the compound `CCc1nnc2n1CCN(Cc1csc(-c3ccc(C)o3)n1)C2`, the INHIBITION was determined as 58.49%. The figure for `Cn1[nH]c(C2CCC2)c(-c2ccc3c(c2)OCO3)c1=N` is 14.06%. In the case of `CCOC(=O)c1coc(N2CCN(Cc3ccc(C)cc3)C(=O)C2)n1`, the INHIBITION worked out at 33.9%. Then `Cc1cc(Cn2cc(C#N)c(=O)c3ccccc32)no1`, with -0.45%; and `COCCN1C(=O)CCC12CCC(NCc1ccc(OC)cc1)CC2` (centres undefined), with 25.43%. The figure for `COc1ccnc(N2CCN(CC(=O)N3CCOCC3)CC2)n1` is -2.9%.

For the compound `Cn1ccc(C(=O)NC2CCC23CCN(C(=O)c2ccncc2)CC3)c1` (centres undefined), the INHIBITION amounted to -33.11%.

Consider `CCc1nc(CN2CCCN(C(=O)c3cccn3C)CC2)cs1`, for which the INHIBITION amounted to -18.39%.

As for `CCS(=O)(=O)c1ccc2oc([C@H]3CCN(CC4CCCCC4)C3)nc2c1`, the INHIBITION is reported as 44.13%. For `CCc1c(C)nc(N)nc1NCCSCc1[nH]cnc1C`, the INHIBITION is recorded as 29.98%. Then `COc1ccccc1CC(=O)N1CCC(NCc2c[nH]nc2C)CC1`, with -14.17%.

Regarding `Cc1nc(CN2CCCCC2CCc2ccc(O)cc2)co1` (centres undefined), the INHIBITION was 0.58%. Then `O=C(c1ccc(F)cc1F)N1C[C@@H](O)[C@H](N2CCOCC2)C1`, with 13.51%; and `COCC(=O)N1C[C@H]2CNC[C@@]2(C(=O)NCc2c(C)noc2C)C1`, with 1.8%; and `COc1cc(OC)cc(C(=O)NCc2nn(C)c3c2COCC3)c1`, with -63.73%. Then `CC(=O)N1C[C@H]2CC[C@@H](C1)N(S(=O)(=O)c1ccc(C#N)cc1Cl)C2`, with -0.38%; and `CC(=O)Nc1ccc(CNc2ccn(Cc3ccccc3)n2)cc1`, with 35.56%.

Consider `COC(C)(C)CNC(=O)C1CCC(=O)N(C2CCCC2)C1` (centres undefined), for which the INHIBITION is reported as 8.03%. Then `O=C(NCCn1ccnc1)N1CCCC1c1ccncc1` (centres undefined), with 53.33%; and `Cc1c(F)cccc1S(=O)(=O)NCC(C)(C)CC(C)O` (centres undefined), with 15.2%. Consider `CCc1n[nH]c(C2CN(C(=O)c3nc(C)ncc3Cl)CCO2)n1` (centres undefined), for which the INHIBITION is listed as 63.95%. Then `Cc1ccc(C(=O)N2CCC3(CCN(c4ccsc4)C3=O)C2)cn1` (centres undefined), with 52.66%. With `Cc1ccc(C2(O)CCN(C(=O)CCn3ccc(=O)[nH]c3=O)CC2)nc1`, the INHIBITION is -3.56%. Then `CC(C)COCCC(=O)Nc1cccnc1-n1cncn1`, with 22.88%. Regarding `Cc1noc(C)c1CN1C(=O)[C@@H]2CC[C@H]1CN(Cc1cccc(O)c1)C2`, the INHIBITION is 30.42%. Then `Cc1noc([C@H]2C[C@H]3OCC[C@H]3N(Cc3ccc(F)cc3)C2)n1`, with 20.41%; and `COc1cc(N2CC[C@@H](O)[C@@H]2Cc2ccccc2)ncn1`, with -30.57%; and `CC(C)c1noc(CCCC(=O)N2CCN(C)CC2c2ccccc2)n1` (centres undefined), with 14.63%. Take `O=C(c1ccccc1-c1ccccc1)N1C[C@@H]2CNC[C@]2(C(=O)O)C1`: the INHIBITION came out at 19.13%. `CN(C)c1nc2c(c(N(C)C)n1)CCN(C(=O)CN1CCC(O)CC1)C2`: the INHIBITION is listed as 13.99%. `COc1cccc(C2CCN(c3ccc4cc[nH]c4n3)C2)c1OC` (centres undefined): the INHIBITION is 87.17%. Regarding `CN1C(=O)C2(CCCN(C(=O)c3cccnc3O)C2)c2ccccc21` (centres undefined), the INHIBITION is given as -23.27%. With `CN1C(=O)CCC12CCN(c1ccc(C#N)cn1)CC2`, the INHIBITION is recorded as 5.22%. On to `O=C(N1CCOCC1)N1CCc2ncnc(NC3CCC3)c2CC1`, for which the INHIBITION amounted to 24.36%. The figure for `CNS(=O)(=O)c1ccsc1C(=O)OC` is -12.44%; for `CC(=O)N1CCC(Oc2ccc(C#N)cn2)CC1` it is -1.02%; for `CCc1nc2ccccc2c(=O)n1CC1(O)CCN(C(=O)COC)CC1` it is 56.99%. The figure for `CCc1cc(NCc2ccccc2CN2CCCC2)n2ncnc2n1` is -23.61%; for `COCCn1cnc(-c2nc(C(=O)N3CCOCC3)c3ccccn23)c1` it is 11.37%; for `O=C(NCc1ccccn1)[C@@H]1CC[C@@H]2[C@@H](CCN2c2ncc(F)cn2)O1` it is 21.77%. The figure for `CCc1cc(NCC(N)=O)nc(N2CCCCC2)n1` is 55.18%; for `CN(C)c1ccc(NC(=O)NCc2cccnc2N(C)C)cn1` it is 1.63%; for `COc1cccc(S(=O)(=O)NC(=O)CC2CCCC2)c1` it is 14.02%.

With `CCc1nnc(C(C)N2CCN(CCC(C)(C)C)CC2)o1` (centres undefined), the INHIBITION is reported as 38.97%. Then `Cc1nc(CC(=O)N2CCC(c3ccn4nccc4n3)CC2)cs1`, with 3.03%; and `CS(=O)(=O)c1ccc(C(O)CN2CCC(c3ccn[nH]3)CC2)cc1` (centres undefined), with 14.82%. Then `O=c1cc(N2CCCC2)cnn1CC(F)F`, with 18.81%; and `CCOc1ncnc2c1CCN(S(=O)(=O)c1ccccc1)CC2`, with 55.07%; and `CCc1c(C)nc2cc(C3CCN(Cc4cccnc4)C3)nn2c1O` (centres undefined), with 31.56%.

Regarding `CC1CCN(S(=O)(=O)c2cccn(CC(=O)NC3CCCC3)c2=O)CC1`, the INHIBITION is on record as -1.71%.

For `CCc1cc(C(F)(F)F)c2c(C)nn(CC(=O)O)c2n1`, the INHIBITION turned out to be 57.33%. For the compound `O=C(CCNC(=O)c1ccc(Cl)cc1)NCc1nc(C2CC2)no1`, the INHIBITION is recorded as 60.34%. The figure for `CC(=O)Nc1cc(C2CC2)nn1-c1nc(C)c(C)c(=O)[nH]1` is -8.91%; for `CC(C)n1nc(Cn2cccn2)c2c1CN(CC1CCOC1)C2` (centres undefined) it is 20.2%; for `CCn1nc(C)cc1C(=O)N1CCC(Nc2ccc(C)nn2)CC1` it is -7.05%.

With `CCc1nnc(CNC(=O)CCC2CCCN(C)C2)s1` (centres undefined), the INHIBITION is reported as 52.47%.

`CCn1ncnc1C(C)Nc1cc(C)c2ccc(SC)cc2n1` (centres undefined): the INHIBITION amounted to -35.22%.

In the case of `COc1cccc(-c2noc3c2CN(c2nc(C)ncc2C)CC3)c1`, the INHIBITION is 36.28%. Take `CS(=O)(=O)N[C@@H]1CCO[C@]2(CCN(C(=O)c3cscn3)C2)C1`: the INHIBITION is 23.1%. Then `Cc1cc(=O)n2ncnc2n1CC(O)c1cc(Cl)ccc1Cl` (centres undefined), with 50.59%; and `CNc1nc2c(s1)C(c1ccccc1F)CC(=O)N2` (centres undefined), with -37.62%. In the case of `Cc1ccc2[nH]c(=O)c(CNCCCN3CCOCC3)cc2c1`, the INHIBITION was 22.39%. The figure for `Cc1nnc(C(C)N(C)Cc2c(C)nn(-c3ccccc3)c2C)o1` (centres undefined) is 52.08%. The figure for `Cc1cc(=O)[nH]c(NCCNC(=O)CN2CCCCCC2)n1` is 56.93%. On to `Cc1cc(C)nc(N2CCC(NCCSc3nnnn3C)CC2)n1`, for which the INHIBITION was determined as -25.72%. For the compound `c1cc(-c2cnc(C3CCNCC3)cn2)n[nH]1`, the INHIBITION amounted to 66.18%.

`CCN(CCNC(=O)C1CCCN(C(C)=O)C1)c1ccccc1C` (centres undefined): the INHIBITION is 56.33%.

With `CNC(=O)c1ccccc1NCc1ncnn1C`, the INHIBITION was determined as 54.03%. For the compound `C=C(C)CN1CCC(NC(=O)c2scnc2C)CC1`, the INHIBITION is on record as -7.13%.

In the case of `CC(O)c1cccc(Nc2nc(NCCO)c3ccccc3n2)c1` (centres undefined), the INHIBITION is given as 60.26%. Take `O=C(NCc1cccnc1)N1CCC2(CC(=O)N(c3ccsc3)C2)C1` (centres undefined): the INHIBITION is reported as 13.92%.

Turning to `CCN(CC1CCOC1)C(=O)Nc1ccc(N2CCOCC2)nc1` (centres undefined), the INHIBITION was -25.45%. On to `COc1c[nH]c(C(=O)N2CCN(c3ccc(Cl)cc3)CC2)cc1=O`, for which the INHIBITION is 5.28%. On to `Cc1nc(C)c(C(=O)N2CCCC(n3ccnc3C)C2)s1` (centres undefined), for which the INHIBITION stood at 45.49%. As for `N#CC1(C(=O)N2CCN(Cc3cscn3)CC2)CCCC1`, the INHIBITION stood at 34.83%. On to `O=C1N(Cc2ccccc2F)CCCC12CCN(C1CCSCC1)C2` (centres undefined), for which the INHIBITION was 11.26%.

As to `O=S(=O)(Cc1ccccc1Cl)NCCCN1CCCC1`, the INHIBITION stood at 49.88%. Turning to `COc1cccc(OCC2CCCN(C(=O)CCCn3cccn3)C2)c1` (centres undefined), the INHIBITION worked out at 31.51%. In the case of `Cc1nc(CN2CC(Cc3ccccc3)CC2=O)no1` (centres undefined), the INHIBITION is on record as -12.68%. Regarding `Cc1occc1C(=O)N1CCC2(CCCN(c3ncc(F)cn3)C2)C1` (centres undefined), the INHIBITION is listed as -13.37%. Then `NC(=O)C(NC(=O)CSCc1ccc(Cl)s1)c1ccccc1` (centres undefined), with 28.04%.
